B1: d1r7_design_ppi_147_dldesign_0_cycle1_af2pred (protein)
chain: AAAAAKATAKQIAAIAEEAIAKVKAATPEEAKKIAAEANQQIRALAAAAAAAHPEVAAAVAAAATAAIQRVLSTAIEVVSA
B2: d1r7_design_ppi_74_dldesign_0_cycle1_af2pred (protein)
chain: AKEKAEELYKKFSEEINKSLALLGKAGLAAVEDPAKGAELFKKAKAELEEAKKYAKKLEELDPELGKKAKAELKKVQDLYDGTYKANV
B3: d1r7_design_ppi_855_dldesign_0_cycle1_af2pred (protein)
chain: SAAAAQARAVANTAAAAAKQGVPAEEVVALVEGAAKTLAGDPAALQAMIDTLAELAKASTPEAAATLNKAAEAVKKVLA
B4: d1r7_design_ppi_77_dldesign_0_cycle1_af2pred (protein)
chain: SAVEDAANAIWEAAKAMAKAVPEAAATVDKLAREAVRALMLGDYEKAAKIVKEMAKAVAKADPKAAKKAEELAKKTVAKIKAA
B5: d1r7_design_ppi_529_dldesign_0_cycle1_af2pred (protein)
chain: DELEKAIKEAEKYIEELKKTIKEGVKNPEEALKLAEEAEKEGEKAAALGIVGAGVGQLAKAAAQALRNKIAA
B6: d1r7_design_ppi_562_dldesign_0_cycle1_af2pred (protein)
chain: SEKAEKLKKETLEKAEKAVKEAEASPDPKEGIKILSEAAREAARAAAESPEAGSAALALTVSAMEEFAAKARA
B7: d1r7_design_ppi_719_dldesign_0_cycle1_af2pred (protein)
chain: SGAQAAVAAAQANLRQAKQLLEEGDYEGALGHIKLAKLAADAAKKQATAAGDQAAIDQATALQKEAEELEKEAKKALE
B8: d1r7_design_ppi_322_dldesign_0_cycle0_af2pred (protein)
chain: MTLEDLKRAAKAYLHGLANLAAGLGLEELAKKLREAAANVDDAKALKEGAELAKELAALSTPEAAEFAKLAAEVAKAAAKAVEAA
B9: d1r7_design_ppi_290_dldesign_0_cycle0_af2pred (protein)
chain: SAEAAEAEAAAARELAREMYALTPEEAAERMTALFLESPGRALRAATELVRAEGPAALPLAQAWLRAGVAAAQAA
B10: d1r7_design_ppi_270_dldesign_0_cycle1_af2pred (protein)
chain: SMEKALEYLEKAKKSLEEGDKAKAAGDKARALGYYQLAAAYAKSAAHLAKDNPELAKEAKELEKEAKAKLAEVRAA
B11: d1r7_design_ppi_640_dldesign_0_cycle1_af2pred (protein)
chain: AQQAVQQTQKVVDETKEVYERAKKEGSPEVAEKLKELLAQAQNNLQMAQAGGAEAAQLMYQNAKKIYEEAKKYAEEEIKKEKE
B12: d1r7_design_ppi_304_dldesign_0_cycle0_af2pred (protein)
chain: AAEAAAAAAATARASAAMAAFARRRLEEGAAAGPEALARAVAELEALAAHADPAIGAALRAALAATLAALAAAA
B13: d1r7_design_ppi_806_dldesign_0_cycle1_af2pred (protein)
chain: AKEEALRTLKSAAELAKVAADIAANVDPELAKKAKELAEKAKKLAEEAKKASEEEAKKLLEEGKKLLEEVRALTAEVARLAVAA
B14: d1r7_design_ppi_609_dldesign_0_cycle0_af2pred (protein)
chain: SELAEQALAAAESLIAEALRAAAEDPARAARLFASAKAVAEALKKIDPKLGEELLKKVEAAEAEAKAAIA
B15: d1r7_design_ppi_446_dldesign_0_cycle1_af2pred (protein)
chain: GEAARNAEEIFADSRERARALAAEYRASGDPADLAIAAELEEALARAEEEGPAGGVRLIILTDGILQARAAAAA
B16: d1r7_design_ppi_733_dldesign_0_cycle1_af2pred (protein)
chain: VEEALKALEEAAKAAKEAGDEESAKILKEALEKVKAGTPAEGALTIAEKSAEAVKRALEKGNEELAEKILKLGQKAIAALSKAAIA
B17: d1r7_design_ppi_702_dldesign_0_cycle0_af2pred (protein)
chain: SAEKETNLANAKGYLALAKAYTKGATYYATKEGDLEKAKELYEKAKEASKLAIEAAAKAGPEAAAKAKAEADEIDKENEKALKEAE
B18: d1r7_design_ppi_719_dldesign_0_cycle0_af2pred (protein)
chain: SGAKAAIAAAKHNIKQAKKLLEEGDVEGALGHIKLAELATKAAEAEAKAAGDKEALKKAEELKKEVEELKKEAEKKKK
B19: d1r7_design_ppi_420_dldesign_0_cycle1_af2pred (protein)
chain: MTKAEVVAEAIAVAKEAAKIAKANKESPEVQELQKKALDLAFKALASNDAAEAQKYAEKAKEVKKELEKKAKEL
B20: d1r7_design_ppi_24_dldesign_0_cycle0_af2pred (protein)
chain: SELGAILDRASEVSKRAVEVEKKAKEKGLEEALELAREALKEVQAALSLIAKGGDLADAQAKLEEGEKLLEEAEKKLKEE
B21: d1r7_design_ppi_628_dldesign_0_cycle1_af2pred (protein)
chain: AEALLKEAEEVKARAAELAATGPEGIVEAAKLVAEMRRKGVENPEVRERVDALYREASAEIARQQRAWIAQQAAAR
B22: d1r7_design_ppi_815_dldesign_0_cycle0_af2pred (protein)
chain: MEDLEELLRLIAEAQRALKTDAEEGIKLAEEAAKKAEELGLEKAAKLLKEAAKAAKTDAEEGIRLLNQAATQAAREYSEK
B23: d1r7_design_ppi_29_dldesign_0_cycle1_af2pred (protein)
chain: SAATAVALAQAAITFGRSALAAAERAPPERGAKILEAAAEILTAAAAQAPALAAETQALAAEARERAAELAAAAAA
B24: d1r7_design_ppi_682_dldesign_0_cycle1_af2pred (protein)
chain: ATAEQIQQVKNYAKAAIQAVKNAAASDKAEALAVAKIFADALLKQGKLTTPEAAKEAEKAAKEILATAKALAA
B25: d1r7_design_ppi_522_dldesign_0_cycle1_af2pred (protein)
chain: DPNEKARQLMNDAFQQATKLRAAGAANPATAAQDTAQGVQAVNEAKKKAAELASPEYAGKIEEMAKQLTSIISV
B26: d1r7_design_ppi_302_dldesign_0_cycle1_af2pred (protein)
chain: SPVAAQAEALRDAAVAVAKTGNPEAAAAAAHAAVAQMNRLALAHPEENATASSEAVATLEEVDRLRAAQRAAAG
B27: d1r7_design_ppi_677_dldesign_0_cycle0_af2pred (protein)
chain: VEEKIRGIEEAGRLGAEASPELAAEIEAFTKRAVEAARASGDEAVAGAALQAASLALIGAAWYAVDPEKGAAVLARARARLEALIA
B28: d1r7_design_ppi_252_dldesign_0_cycle1_af2pred (protein)
chain: VKEEAVALAKEAAALAREAAELLAPDPLLAAQAQRLAERAEELAERAKAASEEEAKELLEEARVLLAQAELLLTIARQR
B29: d1r7_design_ppi_396_dldesign_0_cycle0_af2pred (protein)
chain: SSPVEQAMKVIEKYMKELAKVVGQEKADAAKNLLFGALAKGVHAGVEAAKAELQAAAKEIQKEIKDPEAQKIIQEATKEAIKELE
B30: d1r7_design_ppi_733_dldesign_0_cycle0_af2pred (protein)
chain: MEEALKALEEAEEAAREAGDEESAEILEKAREEVKAGTPSEGALTVARAAAEAVARARAAGNEDLADRVRALANRAIAALSRAAIA
B31: d1r7_design_ppi_538_dldesign_0_cycle0_af2pred (protein)
chain: MEEVKKKAEEAKKEIEKLYEEALKYAKEGDIEKAAEYISKMREKGLEAAEEVPELAEEILAYTGRKALEALLELGKASL
B32: d1r7_design_ppi_300_dldesign_0_cycle0_af2pred (protein)
chain: MQVMLDAGEYLAKALKATGLEEAKEMAEEVLKAMKEAASLSPEEAESILGELMRKTIAKTGVVGAQAAALAYAHLAELKAA
B33: d1r7_design_ppi_241_dldesign_0_cycle0_af2pred (protein)
chain: SELEARGERIKREAEELRRRAEASTDAEEALAYATELVALAAEAAALGDSEAASVAVRAAAAAHAHAQALRA
B34: d1r7_design_ppi_493_dldesign_0_cycle0_af2pred (protein)
chain: SMLKEKEEAEKKRERVEKLIKEAEEAAKEAEKIDPVSGRGLRGMVEAARRLMEEGNLEAAEKLAQVALDAAAGLAAAA
B35: d1r7_design_ppi_855_dldesign_0_cycle0_af2pred (protein)
chain: SAAAAQARAVARMAAAAAESGVDAAEVLAVVTGAAQQLAADPAALQAMLDTLTALAAASTPEAAAVLAAAAAAVAAVLA
B36: d1r7_design_ppi_71_dldesign_0_cycle1_af2pred (protein)
chain: DYAAQQLALTTRAQEVAERAKKAGKELGNPEEAKKIQQLASLAQALAINPATFPQAEKKLEEAEKRAKKLEKKAKE
B37: d1r7_design_ppi_351_dldesign_0_cycle0_af2pred (protein)
chain: EELEEKKKKAIELLKKAKEKAEKIGDTAVAAAAENAIKAIEAGNLEAAISNARLAKAIAAEDPALKEAAELAKKALEELEEAKKLAEA
B38: d1r7_design_ppi_393_dldesign_0_cycle1_af2pred (protein)
chain: EKLHPQAVAALKAQARNAAKLDPETMKKMAENVAKLVTLLSPAKAKEAEKVKELLLKAAEAKKKGAGEETLKALVEEAAKVIAE

target: CD276, Q5ZPR3
Sequence (Q5ZPR3 whole entry): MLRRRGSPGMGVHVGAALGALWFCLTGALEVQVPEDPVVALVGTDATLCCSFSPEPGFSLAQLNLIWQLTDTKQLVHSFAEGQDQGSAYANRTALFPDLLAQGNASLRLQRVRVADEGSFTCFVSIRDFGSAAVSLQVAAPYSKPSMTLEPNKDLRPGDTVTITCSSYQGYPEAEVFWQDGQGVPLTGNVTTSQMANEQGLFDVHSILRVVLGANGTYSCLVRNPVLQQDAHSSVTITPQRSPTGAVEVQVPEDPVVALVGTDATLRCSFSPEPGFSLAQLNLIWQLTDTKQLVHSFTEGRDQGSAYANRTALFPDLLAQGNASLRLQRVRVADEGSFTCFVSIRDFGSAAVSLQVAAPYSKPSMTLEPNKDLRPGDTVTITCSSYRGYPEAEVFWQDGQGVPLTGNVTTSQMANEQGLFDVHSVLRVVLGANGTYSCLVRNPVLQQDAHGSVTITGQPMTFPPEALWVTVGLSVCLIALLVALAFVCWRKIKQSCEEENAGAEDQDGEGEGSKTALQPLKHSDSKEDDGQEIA

Binding in a display sort, inactive:
B1 not found
B2 not found
B3 not found
B4 not found
B5 not found
B6 not found
B7 not found
B8 not found
B9 not found
B10 not found
B11 not found
B12 not found
B13 not found
B14 not found
B15 not found
B16 not found
B17 not found
B18 not found
B19 not found
B20 not found
B21 not found
B22 not found
B23 not found
B24 not found
B25 not found
B26 not found
B27 not found
B28 not found
B29 not found
B30 not found
B31 not found
B32 not found
B33 not found
B34 not found
B35 not found
B36 not found
B37 not found
B38 not found
